Sampled rows, rich in hits. Any-hit rate of the full collection: about 0.9%.
gsp antagonist: antagonists of gsp mutant (McCune-Albright syndrome) | gsp-mutant cells, cAMP HTRF, 30 min | Potency, µM (top dose mostly 76.9 µM), without a hit: top-dose activity change, negative = inhibition, most hits filed as inhibitors | 340,000 tested, 0.4% active | AID 624288; calls by dose curve; cell line not stated here;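 note: intracellular cAMP measured with PDE inhibitor Ro 20-1724 present during compound exposure; potency is the fitted concentration of half-maximal effect; % is set by controls: 0 for no effect and ±100 for the full control effect; nearly all actives have a fitted effect of over 65% in size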
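Cells, 2000/well, grown 16–24 h in DMEM 10% FBS with 0.5 mg/ml G418, then compounds plus […] (300 uM addition stock), 30 min at 37C. cAMP read by HTRF (cAMP-d2 and anti-cAMP antibody-K in lysis buffer) after 30 min RT.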
gsp ag: gsp mutant agonism; gsp mutant cells, cAMP HTRF, 30 min; Potency, µM (doses to about 76.9 µM), for inactives: at the top dose activation (cAMP increase), hits mostly activators; 340,000 tested, 0.13% active; AID 624287; active = well fitted activation curve with a large enough effect; inconclusive = small, poorly fitted or top-dose-only effect, or another doubt; inactive = no such curve, though single readings can be large or run the other way; cell line not stated here;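 note: phosphodiesterase inhibitor Ro 20-1724 added with compounds to block cAMP breakdown; potency is the fitted concentration of half-maximal effect; nearly all actives have a fitted effect of over 60% in size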
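Cells in DMEM/10% FBS with G418 were pretreated with compounds in DMSO plus […] (300 uM stock) for 30 min at 37C. cAMP was measured by HTRF (cAMP-d2 plus anti-cAMP antibody-K) after 30 min at room temperature.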
RXFP1 antagonist: RXFP1 (human) relaxin receptor antagonism; 350,000 tested, 0.59% active; Q9HBX9; activity change, negative = inhibition, % at 57.5 µM; AID 1259400; HEK293-RXFP1, relaxin-stimulated cAMP HTRF, 30 min; hits give low values;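 active = activity change of -60% or lower, but not beyond a set lower limit; inconclusive = change between -60% and -40%, or beyond the set limit; inactive = change above -40%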; note: % is set by controls: 0 for no effect and ±100 for the full control effect
Target sequence (Q9HBX9 whole entry, looked up): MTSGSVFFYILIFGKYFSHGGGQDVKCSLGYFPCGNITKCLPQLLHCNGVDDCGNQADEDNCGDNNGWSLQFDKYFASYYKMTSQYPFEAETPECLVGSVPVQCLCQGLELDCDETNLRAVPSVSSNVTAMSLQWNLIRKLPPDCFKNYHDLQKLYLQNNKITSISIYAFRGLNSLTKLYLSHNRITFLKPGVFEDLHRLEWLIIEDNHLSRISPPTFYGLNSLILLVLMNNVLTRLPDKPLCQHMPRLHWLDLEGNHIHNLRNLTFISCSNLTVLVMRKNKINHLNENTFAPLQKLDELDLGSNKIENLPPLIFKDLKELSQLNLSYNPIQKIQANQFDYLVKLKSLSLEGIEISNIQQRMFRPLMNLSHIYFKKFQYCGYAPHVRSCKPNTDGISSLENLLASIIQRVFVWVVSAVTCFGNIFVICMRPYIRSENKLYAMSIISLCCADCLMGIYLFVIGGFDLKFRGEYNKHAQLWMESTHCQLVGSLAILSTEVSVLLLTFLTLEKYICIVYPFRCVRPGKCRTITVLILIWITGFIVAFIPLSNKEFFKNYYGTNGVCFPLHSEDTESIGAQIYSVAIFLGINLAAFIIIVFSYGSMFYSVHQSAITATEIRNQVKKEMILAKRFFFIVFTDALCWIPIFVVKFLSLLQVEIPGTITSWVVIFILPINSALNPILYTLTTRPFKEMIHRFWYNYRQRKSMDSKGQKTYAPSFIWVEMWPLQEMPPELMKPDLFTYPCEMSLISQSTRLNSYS
RXFP1 ag: activates the human relaxin receptor RXFP1; Q9HBX9; HEK293T-RXFP1 cAMP TR-FRET, 30 min; response scale: percent of porcine relaxin response, buffer zero; Potency, µM (doses to about 57.5 µM), for the others: top-dose activation, most hits filed as activators; 370,000 tested, 0.3% active; AID 2676; active = well fitted activation curve with a large enough effect; inconclusive = small, poorly fitted or top-dose-only effect; note: potency is the fitted concentration of half-maximal effect; % is set by controls: 0 for no effect and ±100 for the full control effect; nearly all actives have a fitted effect of over 60% in size
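Agonist response is measured as cAMP accumulation in an RXFP1-transfected HEK293T line under PDE4 inhibition. Values are scaled between buffer-only and 29 nM porcine relaxin, and EC50s come from standard Hill equation fits.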
* hit, by the source's call; ? = inconclusive; · = no result shown; [ ] = another dose, or the depositor's remark.

SMILES	gsp antagonist	gsp ag	RXFP1 antagonist	RXFP1 ag
S=c1[nH]nc(-c2cccnc2)n1/N=C/c1ccc(Br)s1	?	-5%[15.4 µM]	-4	1%
CCCCc1nc2cc(C(=O)NCc3cn(C)nc3C)ccc2o1	35µM*	7%	8	3%
Cc1nn(-c2ccc(F)cc2)c(Cl)c1/C=C(\CC(=O)O)c1nc2ccccc2s1	40µM*	26%	4	0%
O=C(CSc1ncccn1)NC1CCCC1	·	-39%	-5	·
Cc1ccc(NC(=O)C2CCCN(c3nnc(-n4c(C)ccc4C)s3)C2)cc1Cl (centres undefined)	·	·	-7	0%
Cc1ccc(N(C)C(=O)c2ccc3c(Cl)c4c(nc3c2)CCC4)cc1C	?	2%	-89*	1%
CCCC(=O)NC(c1cccs1)c1cc([N+](=O)[O-])c2cccnc2c1O (centres undefined)	-24%	21%[15.4 µM]	-66*	0%
COc1ccc(S(=O)(=O)N2CCOCC2)cc1NC(=O)c1sccc1C	?	15%	3	2%
O=C1OC(c2cccc3c(F)cccc23)c2ccccc21 (centres undefined)	·	9%	-14	·
Cc1cc(C)n(-c2ccc(C(=O)Nc3ccc(C)c(S(=O)(=O)N4CCOCC4)c3)cc2)n1	35µM*	-1%[15.4 µM]	-23	-2%
CC(=O)N1N=C(c2cccs2)CC1c1cc2cc(C)ccc2nc1Cl (centres undefined)	50µM*	-37%	2	7%
Cc1ccc(/C=C2\SC(=S)N(CCC(=O)NNC(=O)c3ccncc3)C2=O)cc1	40µM*	-8%[15.4 µM]	-5	-4%
O=Cc1cc(N=Nc2cccc(C(=O)O)c2)ccc1O	-3%	1%	-13	1%
Cc1cccn2c(=O)c(/C=C3\SC(=S)NC3=O)c(NCCCN3CCOCC3)nc12	16%	10µM*	9	5µM*
COc1ccc(S(=O)(=O)N(Cc2nc(-c3ccc(C)cc3)no2)C2CCCCC2)cc1	·	·	-1	-2%
Fc1ccc(C2CC(c3ccccc3)Nc3ncnn32)cc1 (centres undefined)	11µM*	8%	·	0%
Cc1ccc(C(OCC(O)CNC(C)c2ccccc2)c2ccccc2)cc1 (centres undefined)	1%	9%[15.4 µM]	-70*	2%
O=C(Nc1nc(-c2cccs2)cs1)c1ccc([N+](=O)[O-])o1	35µM*	9%	3	-2%
COC(=O)c1ccccc1N=Nc1c(N)[nH][nH]c1=O	40µM*	20%	?	-5%
O=C(/C=C/c1ccc(O)c(O)c1)c1ccccc1O	-8%	-3%[15.4 µM]	-14	5%
CCN(CC)c1sc(S(=O)(=O)c2ccccc2)nc1S(=O)(=O)c1ccc(C)cc1	·	·	3	4%
CCCCSCCCNC(=O)c1cn(C)c2ccc(S(=O)(=O)N3CCCCCC3)cc2c1=O	·	·	-10	6%
O=C(Nc1ccc(N2CCOCC2)c(Cl)c1)c1ccc(Cl)cc1	-28%	4%[15.4 µM]	-83*	2%
Cc1cccc(NC(=O)CSc2c3c(nc4ccccc24)CCC3)n1	-3%	?	-2	2%
COc1cc(/C=C(\CCC(=O)O)c2nc3ccccc3s2)ccc1OCC(=O)Nc1c(Cl)cccc1Cl	28µM*	-48%	-3	·
SMILES	gsp antagonist	gsp ag	RXFP1 antagonist	RXFP1 ag
Cc1ccc(NS(=O)(=O)c2c(C)nc3sc(C)c(C)n3c2=O)cc1F	·	·	-24	4%
CCN(CC)C(=O)CSc1ncnc2sc(-c3ccccc3)cc12	40µM*	6%	-29	3%
Cc1ccc(Cl)c(OCC(O)CNC(C)(C)C)c1 (centres undefined)	·	·	-4	·
O=C(c1ccc(CS(=O)Cc2ccc(Cl)cc2)o1)N1CCN(c2cccc(Cl)c2)CC1 (centres undefined)	32µM*	36%	-20	4%
COc1ccc2cc(C=O)ccc2c1	·	·	-28	·
CCCCNc1c(-c2cccc(-c3ccc(OC)cc3)c2)nc2ccc(C)cn12	?	·	·	17%
CCC1CCc2nc3sc(C(=O)Nc4cccc(C(F)(F)F)c4)c(N)c3cc2C1 (centres undefined)	·	·	·	-1%
Cc1ccccc1S(=O)Cc1ccc(C(=O)N2CCN(c3cccc(C)c3C)CC2)o1 (centres undefined)	·	·	-98*	6%
COc1cc(-c2n[nH]c(=S)n2-c2ccc(C)cc2)cc(OC)c1OC	-8%	14µM*	-14	-1%
CCc1cc2c(=O)c(-c3ccc4c(c3)OCCO4)coc2cc1OS(C)(=O)=O	?	-16%[15.4 µM]	-84*	-2%
CCOc1ccc(C2C=C(c3ccc(C)cc3)Nc3nnnn32)cc1 (centres undefined)	40µM*	11%	9	1%
O=C(CP(=O)(c1ccccc1)c1ccccc1)N/N=C/c1cc(Br)cc(Br)c1O	-27%	2%[15.4 µM]	-71*	3%
CCOc1ccccc1NC(=O)C1CCCN1S(=O)(=O)c1ccccc1C(F)(F)F (centres undefined)	-8%	-3%	-3	0%
CCOc1ccc(/C=N/NC(=O)c2cc3ccccc3cc2OC)cc1	28µM*	-12%	0	5%
Cc1cc(-c2ccc(S(=O)(=O)NCc3ccc(F)cc3)cc2)on1	0.79µM*	-48%	0	2%
O=c1oc2cc(O)ccc2c2ccccc12	13%	8.9µM*	31	14µM*
C[C@@]12C(=O)N(c3ccc(C(F)(F)F)cc3)C(=O)N1[C@@H]1c3ccccc3OC[C@@H]1[C@H]2c1ccccc1	32µM*	·	·	0%
CN(CC(O)COCc1ccccc1F)C1CCCCC1 (centres undefined)	-20%	-1%	12	1%
CC(CCc1ccccc1)NC(=O)C1CCN(c2nnc(-n3cccc3)s2)CC1 (centres undefined)	-2%	13µM*	·	-1%
CC(=O)NNC(=S)NC(=O)C(c1ccccc1)c1ccccc1	2%	-18%	-13	-2%
COc1ccc(CCN2C(=O)C(O)=C(C(=O)c3ccco3)C2c2cccs2)cc1OC (centres undefined)	32%	18µM*	16	?
c1ccc2c(c1)ncn2CCCCOc1ccc2c(c1)CCC2	?	-5%	0	-2%
Cc1ccc(C)c(Cn2nnc(C(=O)NCc3ccc(Cl)cc3Cl)c2N)c1	·	·	-3	-1%
CC(CN1CCOCC1)C(Cc1ccccc1)(Cc1ccccc1)C(=O)N1CCCC1 (centres undefined)	·	·	8	·
CC(=O)Nc1ccc(NS(=O)(=O)c2cc([N+](=O)[O-])ccc2C)cc1	·	7%[15.4 µM]	-4	2%
O=C(NCCN1CCOCC1)C(=O)NCC1OCCN1S(=O)(=O)c1ccc(F)cc1 (centres undefined)	-12%	2%	1	2%
COCCNC(=O)C1CCC(CNS(=O)(=O)c2ccc3c(c2)CC(C)N3C(C)=O)CC1 (centres undefined)	·	·	3	0%
CCn1c(=O)c2c(nc(C=Cc3ccc(OC)c(OC)c3)n2C)n(CC)c1=O	·	·	-11	·
O=C(N/N=C1\C/C(=N\NC(=O)c2ccncc2)c2ccccc21)c1ccncc1	-15%	25µM*	-6	32µM*
